Screening data deposited in PubChem by Center for Chemical Genomics, University of Michigan.
Dicer inh: blocks human Dicer maturation of pre-miR-21 | z-score at 25 µM | cat-ELCCA pre-miR-21 Dicer processing, chemiluminescence; active compounds read high | Q9UPY3 | AID 1347074 | 47,000 tested, 6% active; in the data active means z-score above about 3, passing the limit was not always enough;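 further: plate controls were vehicle for no effect and no enzyme for full effect; higher signal means more uncleaved substrate so more Dicer inhibition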
* marks the source's active call; other numbers are inactive results. This excerpt belongs to a sample that is enriched for hits.

SMILES | Dicer inh
O=C(c1ccccc1)c1cccc(Cl)c1 | -0.09
CC1CCc2c(sc3nnn(CC(=O)NC4CCCCC4)c(=O)c23)C1 (configuration not stated) | -0.09
COc1ccc(NC(=O)Cn2cnc([N+](=O)[O-])n2)c(OC)c1 | -0.56
Nc1ncnc2c1ncn2CCc1ccccc1 | -0.86
O=C(O)c1cnn2c1NC(c1ccc(Br)cc1)CC2C(F)(F)F (configuration not stated) | 2.6
CC1CN(C2CCN(Cc3ccccc3Br)CC2)CC(C)O1 (configuration not stated) | -0.06
CCOC(=O)c1c(-c2ccc(C)cn2)csc1N | -1.1
COC(=O)C(Cc1c[nH]c2ccccc12)NC(=O)OC(C)(C)C (configuration not stated) | -0.07
CCOC(=O)c1[nH]c(Cc2[nH]c(C(=O)OCC)c(C)c2C)c(C)c1C | -0.8
COc1nc(C)nc(N/C=C(\C#N)C(=O)C2CC2)n1 | 1.4
Cn1nc(C(F)(F)C(F)F)cc1-c1ccccc1O | 5.3*
CN(NC(=O)c1ccc([N+](=O)[O-])cc1)c1ccc(C(F)(F)F)cc1[N+](=O)[O-] | -0.94
COc1cccc(OCC(F)(F)F)c1C#N | 0.1
Cc1cc(C)nc(SCC(=O)n2c(C)c(C)c3ccccc32)n1 | 1.3
COc1ccc(S(=O)(=O)N2CCSC2c2ccccc2Cl)cc1 (configuration not stated) | 3.3*
C=CCn1c(SCC(=O)NNC(=S)NC)nnc1-c1ccccc1 | 0.18
CC1=CC(C)C2(CO)COC(c3cccnc3)C1C2C (configuration not stated) | 0.1
C#Cc1cccc(N2C(=O)c3cc(Cl)c(Cl)cc3C2=O)c1 | 0.21
CCc1c(C#N)c(SCC(=O)NCc2ccc3c(c2)OCO3)nc2c1C(=O)CC(C)(C)C2 | -0.1
Nc1ncnc2c1nc(N/N=C/c1cccnc1)n2[C@H]1O[C@@H](CO)[C@H](O)[C@@H]1O | 1.2
CSC1=NC(C)(C)Cc2cc3c(cc21)OCCO3 | 3.3*
O=C1CC(c2cccc(Cl)c2)Cc2nc(N3CCN(Cc4ccccc4)CC3)ncc21 (configuration not stated) | 0.99
O=C(O)c1cccc2cccc(Sc3cccc4cccc(CO)c34)c12 | -0.86
C/C(=N\Nc1c(Cl)cccc1Cl)c1sc(CCn2cccc(C(F)(F)F)c2=O)nc1C | -0.03
CC(C)(C)SCCSCCS(=O)(=O)CCSCCSC(C)(C)C | 1.6
SMILES | Dicer inh
COc1ccc(-c2nnc3c4cnn(-c5ccccc5)c4ncn23)cc1OC | 1.3
CC1=C(C(=O)OCC(C)C)C(c2ccc(C)s2)C2=C(CC(C)(C)CC2=O)N1 (configuration not stated) | 2.3
Nc1ccc(S(=O)(=O)NCc2ccco2)cc1 | 1.1
CCCc1nn(C)cc1C(=O)NCC(=O)OCC | 4.8*
CC(C)(CC(=O)O)CC(=O)NCc1csc2ccccc12 | 4.5*
O=C(Nc1csc(C(F)(F)F)c1-c1ccccc1)C(Cl)(Cl)Cl | -0.5
COc1cc(C)nc(N(CCO)CCO)n1 | 5.9*
CCCCN1C(=O)C2(/C(=C(/O)c3ccc(C)cc3)C(=O)C(=O)N2CCCN(C)C)c2ccccc21 (configuration not stated) | 1.8
CN1CCC(c2cccs2)=N1 | 1.6
CCOC(=O)Cc1cc(=O)n2[nH]c(C)nc2n1 | 1.6
Cc1cc(S(=O)(=O)/N=C/N(C)C)c(C)cc1Cl | -0.28
CC1=CC(C)C(CN(C2CCCCC2)S(=O)(=O)c2ccc(N)cc2)C(C)C1 (configuration not stated) | 1.9
O=C(Nc1nc2ccccc2c(=O)s1)c1ccccc1 | 1
Cc1ccc(NC(=O)CSc2nnnn2-c2ccccc2)cc1C#N | 1.5
Cc1nc(N2CCN(c3ccc(F)cc3)CC2)nc2c1C(=O)CCC2 | -3
O=c1cc(-c2ccccc2)nc2c(-c3ccccc3)c(C(F)(F)F)[nH]n12 | 4*
COC(=O)C1=C(C)NC2=C(C(=O)CCC2)C1c1ccccn1 (configuration not stated) | 3.3*
CC(C)OCC(O)Cn1c(NCc2ccco2)nc2c1c(=O)[nH]c(=O)n2C (configuration not stated) | 3.9*
Cc1ccc2ccc(C(Nc3ccccn3)c3cccc(Br)c3)c(O)c2n1 (configuration not stated) | -0.92
Cc1ccc(N2C(=O)CSC23C(=O)Nc2ccccc23)cc1 (configuration not stated) | 3.8*
Fc1cccc(-c2nnc(C3c4ccccc4Oc4ccccc43)o2)c1 | 0.25
Cc1nn(C)c(Oc2ccc(F)cc2)c1[N+](=O)[O-] | -2.6
O=C1CSC(c2cccnc2)N1CCc1ccc(Cl)cc1 (configuration not stated) | 6.5
CC1(C)CC(=O)c2cnn(-c3nc4ccccc4[nH]3)c2C1 | -0.77
COc1cccc2c(=O)c3ccccc3oc12 | -0.98
SMILES | Dicer inh
CCc1ccc(C(=O)CSc2nc3nc(C)cc(C)c3c(=O)[nH]2)cc1 | 0.63
C#CCOC(=O)NC(=O)c1c(-c2c(Cl)cccc2Cl)noc1C | 3.2*
COc1ccc(COC(=O)C2=C(C)NC3=C(C(=O)CC(C)(C)C3)C2c2ccc(SC)cc2)cc1 (configuration not stated) | 1.9
O=C(NCC1CCCO1)C1Sc2nnc(-c3ccccc3)n2NC1c1ccc(F)cc1 (configuration not stated) | -0.07
CC(=O)c1cc(Cl)cc(Cl)c1OC(=O)c1ccccc1Cl | -0.57
COc1ccc2[nH]c(=O)c(-c3ccccc3)c(O)c2c1 | 0.63
O=S(=O)(c1ccc(NC(=S)N/N=C/c2ccccc2)cc1)N1CCCCC1 | 2.3
CC(C)OC(=O)CSc1n[nH]c(=O)[nH]c1=O | 4.3
c1ccc(CSc2nn3cnnc3s2)cc1 | -2.2
O=c1c(O)c(-c2ccc(O)c(O)c2)oc2cc(O)cc(O)c12 | 0.32
CC(=O)Nc1cc2cc(NS(=O)(=O)c3ccc(Cl)cc3)ccc2oc1=O | -0.32
CSc1nc(-c2ccccc2)[nH]c(=O)n1 | 1.1
Cc1ccc(S(=O)(=O)NC(=O)Nc2nc(-c3ccc(C)c(Cl)c3)c(C)s2)cc1 | -1.6
Nc1cc(N)nc(SCCC(=O)O)n1 | 3.3*
COc1cc(C2C(C(=O)OC3CCCCC3)=C(C)NC3=C2C(=O)CC(C)(C)C3)ccc1O (configuration not stated) | 0.6
CCOC(=O)c1cc(-c2ccccc2)sc1NC(=S)OCC | -0.32
Fc1cccc(Cl)c1CO/N=C/c1ccc(Cl)cc1Cl | 1.6
O=C(N/N=C/c1ccc(Cl)cc1)c1cc(=O)nc2sccn12 | 0.42
COCc1cc(=O)[nH]c(/N=C(\N)Nc2ccccc2OC)n1 | 1.4
CCCC(=O)N(c1ccc2oc(=O)sc2c1)S(=O)(=O)c1ccc(Br)cc1 | 1.1
COc1ccc(-c2nnc3c4ccccc4c(C)nn23)cc1S(=O)(=O)N(C)C1CCCCC1 | 0.88
Cc1cc(C2(c3ccc(N)c(C)c3)CCCCC2)ccc1N | 3.1*
O=C(NCCCn1ccnc1)C1CC(c2cccc(Br)c2)=NO1 (configuration not stated) | 3.5*
CCOC(=O)c1c(NC(=O)/C=C/C(=O)O)sc2c1CCCC2 | -0.7
COC(=O)c1c(NC(=O)c2nc3ncccn3n2)sc2c1CCCC2 | 2.4
SMILES | Dicer inh
CCOC(=O)C1=C(C)NC2=C(C(=O)CC(C)(C)C2)C1c1cc(Br)c(O)c(OCC)c1 (configuration not stated) | 1
CC1CCc2c(sc3nnn(CC(=O)N4CCCC4)c(=O)c23)C1 (configuration not stated) | -0.75
COc1ccc(-c2cc(C(F)F)n3ncc(C(=O)N4CCSCC4)c3n2)cc1 | 3*
Cc1cc(C)c(NC(=S)NC(C)(C)C)c(C)c1 | 0.01
Cn1c(NCCCO)nc2c1c(=O)n(Cc1ccc(Cl)cc1)c(=O)n2C | 2.4
CN(C)/C=C1\CCCc2ccccc2C1=O | 3.4*
Cc1c(S(=O)(=O)Nc2ccccc2Cl)sc2ccc(Cl)cc12 | 4.6*
CCOC(=O)c1c(C)n(C)c2ccc(OCC(O)CN3CCN(C)CC3)cc12 (configuration not stated) | 0.6
COC(=O)COc1ccc2c(=O)c(Oc3ccccc3Br)c(C(F)(F)F)oc2c1 | 3.5*
Nc1nc(-c2ccc3ccccc3c2)cs1 | 0.5
